Screening data as filed in PubChem.
FLuc modulator – qHTS profiling assay for firefly luciferase inhibitor/activator using purifed enzyme and Km concentrations of substrates (counterscreen for miR-21 project); Luciferin 4-monooxygenase (Photinus pyralis), P08659; purified FLuc, Km substrates, luminescence inhibition; Potency, µM (top dose mostly 57.5 µM), for the others: top-dose activity change, negative = inhibition, actives largely listed as inhibitors; 360,000 compounds, 6.9% hits; AID 588342, 2011;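 further: plate controls were vehicle for no effect and reference inhibitor for full effect; nearly all actives have a fitted effect of over 55% in size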
Target sequence (P08659 whole entry, looked up): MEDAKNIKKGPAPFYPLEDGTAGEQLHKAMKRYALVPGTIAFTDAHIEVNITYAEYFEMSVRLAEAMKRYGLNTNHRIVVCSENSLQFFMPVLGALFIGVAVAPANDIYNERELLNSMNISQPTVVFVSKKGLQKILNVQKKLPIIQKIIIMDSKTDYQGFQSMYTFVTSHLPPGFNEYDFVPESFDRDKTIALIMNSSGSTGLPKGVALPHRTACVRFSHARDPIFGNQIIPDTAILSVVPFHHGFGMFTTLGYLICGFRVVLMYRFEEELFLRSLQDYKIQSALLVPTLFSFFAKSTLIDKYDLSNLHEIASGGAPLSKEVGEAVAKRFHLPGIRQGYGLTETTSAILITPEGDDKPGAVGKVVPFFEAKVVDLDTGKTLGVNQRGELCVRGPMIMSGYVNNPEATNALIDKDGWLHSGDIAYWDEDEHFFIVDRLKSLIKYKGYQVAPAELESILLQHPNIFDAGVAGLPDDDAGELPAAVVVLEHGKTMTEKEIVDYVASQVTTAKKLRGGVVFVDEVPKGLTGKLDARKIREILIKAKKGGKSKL
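Biochemical qHTS of compounds, final roughly 60 µM downward over six points, against 10 nM purified firefly luciferase using Km concentrations of substrates (10 uM D-luciferin, 10 uM ATP) in Tris acetate pH 7.5 buffer; luminescence output.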
KinaseGlo FLuc – Counterscreen for Luciferase (Kinase-Glo TM) Inhibition. Luciferin 4-monooxygenase (Photuris pensylvanica), Q27757. Potency, µM (doses to about 38.3 µM), for the others: at the highest dose activity change, negative = inhibition, usual class: inhibitors. Kinase-Glo luciferase, ATP luminescence, 8 min. AID 1379, 2008. 200,000 compounds, 0.28% hits; further: on the % scale 0 is the no-effect control and ±100 the full control effect; nearly all actives have a fitted effect of over 60% in size
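Luminescence was the read-out, taken after 8-minute incubation at ambient temperature. Luciferase turned over luciferin with 10 uM ATP in imidazole pH 7.2 buffer containing KCl, MgCl2, Tween 20 and BSA.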
ELG1 genotox – qHTS screen for small molecules that induce genotoxicity in human embryonic kidney (HEK293T) cells expressing luciferase-tagged ELG1. HEK293T ELG1-luciferase reporter, luminescence, 16 h. 330,000 compounds, 1.3% hits. AID 504466, 2011. Potency, µM (titrated, usually from 46 µM), inactives show at the top dose activity change, positive = activation, usual class: activators; further: % of control where 0% means no effect; nearly all actives have a fitted effect of over 60% in size
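Cells (2,000/well) expressing the ELG1-luciferase fusion are dosed by pin tool and kept 16 hr at 37 °C, 5% CO2. Signal comes from ONE-Glo luciferase reagent after 30 min at room temperature.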
NPC1 promoter act – qHTS Assay for NPC1 Promoter Activators. Potency, µM (highest dose often 9.22 µM), without a hit: at the top dose activation, hits mostly activators. Huh7 NPC1 promoter luciferase reporter, 24 h. 320,000 compounds, 2.4% hits; further: % of control where 0% means no effect; nearly all actives have a fitted effect of over 60% in size
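Compounds in DMSO were transferred onto Huh7 NPC1-luciferase reporter cells pre-incubated 2 h; after 24 h at 37 °C, Amplite reagent was dispensed and luminescence recorded 10 min later.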
Rab9 prom act – qHTS Assay for Rab9 Promoter Activators. Huh7 Rab9 promoter-luciferase reporter, luminescence, 24 h. Potency, µM (top dose mostly 9.22 µM), without a hit: at the highest dose activation, negative = inhibition, usual class: activators. 320,000 compounds, 2.8% hits; further: % of control where 0% means no effect; nearly all actives have a fitted effect of over 60% in size
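Promoter activation is measured as luciferase luminescence in Huh7 cells stably transfected with a Rab9 promoter–luciferase construct, following 24 h compound exposure at 37 °C and 10 min reagent incubation at ambient temperature.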
SMN2 splice up – qHTS Assay for Enhancers of SMN2 Splice Variant Expression. 210,000 compounds, 2.8% hits. AID 1458, 2008. Potency, µM (series often up to 46.1 µM), for inactives: at the top dose activity change, positive = activation, hits mostly activators. HEK293 SMN2-luciferase splicing reporter, luminescence, 30-36 h; further: % of control where 0% means no effect; nearly all actives have a fitted effect of over 55% in size
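HEK293 cells carry an SMN2 […]–luciferase reporter in which exon 7 inclusion puts luciferase in frame. Cells were plated 10-12 h before compound addition, then incubated 30-36 h at 37C. ONE-Glo luminescence was read; sodium butyrate at 4.5 mM final served as control.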
* hit, by the source's call; ? = inconclusive; nt = no result given; [ ] = remark or other dose. Hits are enriched below; roughly 7.4% of the tested compounds scored in any of these assays. The call rests on the fitted dose curve; in most records, active means well fitted curve in the direction sought with a large enough effect; inconclusive means small, poorly fitted or top-dose-only effect, or another doubt; inactive means no such curve, though single readings can be large; an effect the other way counts as inactive or inconclusive. Potency means the concentration at half of the fitted maximal effect.

SMILES	FLuc modulator	KinaseGlo FLuc	ELG1 genotox	NPC1 promoter act	Rab9 prom act	SMN2 splice up
Clc1ccc(Sc2cc(Cl)c(-c3ccccc3)nn2)cc1	-6%	-2%	-3%	-2%	1%	?
O=C(Nc1ccc(NC(=O)c2cccs2)cc1)c1cccs1	-1%	nt	?	?	?	nt
COc1ccc(-c2cc(C(=O)N3CCCCCC3)no2)cc1OC	24µM*	nt	?	?	?	nt
COc1ccc(OC)c(-c2csc(NC(=O)c3ccccc3F)n2)c1	15µM*	nt	8%	0%	-3%	nt
O=C(NC1CC2CCC(C1)N2Cc1ccccc1)c1ccccc1Cl (stereo not drawn)	6%	nt	1%	1%	-5%	nt
CN(C)c1ccc(/C=N/N2CCN(c3ccccn3)CC2)cc1	4.8µM*	nt	?	?	?	nt
Cc1ccc(-n2[nH]c(C)c(C=Nc3ccc(S(=O)(=O)Nc4nccs4)cc3)c2=O)cc1C	19µM*	-26%	9%	-1%	0%	28%
CCN(CC)c1ccc(/C=C(\C#N)C(N)=S)cc1	21µM*	nt	8%	-1%	1%	nt
Cc1ccccc1CCNC(=O)c1cc2cc(S(=O)(=O)N3CCCCC3)ccc2n1C	-5%	nt	nt	nt	nt	nt
CCN1CCN(S(=O)(=O)c2ccc(Oc3ccccc3OC)cc2)CC1	0%	1%	-8%	-4%	-11%	-16%
CCc1ccc(OCC(=O)Nc2c(C(=O)c3ccc(Br)cc3)oc3ccccc23)cc1	3%	nt	nt	nt	nt	13%
Cc1ccccc1CSc1nnc(-c2ccncc2)n1C	2%	nt	0%	-4%	-1%	nt
CN1CCN(C(=O)c2cccc(COc3cc(Cl)ccc3Cl)c2)CC1	?	3%	?	3.2µM*	1.1µM*	10µM*
Cc1ccc(NC(=O)c2cnc(SCC(=O)NCC3CCCO3)n(C)c2=O)cc1C (stereo not drawn)	4.8µM*	nt	21µM*	?	?	nt
Cc1ccc(NC(=O)/C(C#N)=C/c2ccc(-c3ccc(Cl)c(C(=O)O)c3)o2)cc1C	3.8µM*	nt	nt	nt	nt	-6%
CCOc1ccc(Nc2nc(N)nc(CCl)n2)cc1	3µM*	nt	10%	-43%	-53%	nt
COc1cccc(-n2cnc3scc(-c4cccs4)c3c2=O)c1	-2%	2%	-3%	3%	1%	-7%
O=C(N=Nc1c(O)[nH]c2ccccc12)c1cccc(S(=O)(=O)Nc2ccccc2Cl)c1	21µM*	-4%	-3%	1%	-2%	1%
CCOC(=O)c1c[nH]n(-c2ccc(C)cc2)c1=O	?	2%	11%	14%	29%	9%
COc1ccccc1NC(=O)CSc1nnc(CCNC(=O)c2ccc(C)cc2)n1C	15µM*	1%	6%	9%	25%	nt
Cc1cccc2c1cnn2C(=O)Nc1cc(F)ccc1F	0.67µM*	nt	?	?	0.28µM*	nt
COc1ccc(NC(=O)c2ccc(NC(=O)c3ccncc3)cc2)cc1	1%	nt	10µM*	0%	-7%	nt
COC(=O)c1ccc(-n2c(C)cc(C(=O)CSc3cccc[n+]3[O-])c2C)cc1	?	1%	-3%	1%	-1%	8%
COc1ccccc1C(=O)NNC(=O)c1ccncc1	-16%	1%	7%	10%	13%	-10%
COc1ccc(-n2nnnc2CNC(=O)c2ccc3c(c2)OCO3)cc1	0%	nt	-8%	-4%	0%	nt
SMILES	FLuc modulator	KinaseGlo FLuc	ELG1 genotox	NPC1 promoter act	Rab9 prom act	SMN2 splice up
CCCOc1ccc(-c2nc3ccccc3c(=O)o2)cc1	0.67µM*	nt	nt	nt	nt	16µM*
COc1cc(Cl)ccc1OCc1cc(C(=O)N2C[C@H]3CC[C@H]2C3)no1	8.5µM*	nt	8.2µM*	3.5µM*	1.4µM*	nt
Cc1cc(OCC(=O)OCC(=O)NC2CCCCCC2)ccc1Cl	-1%	nt	0%	-1%	11%	nt
CN(C)c1ccc(/C=C/C(=O)c2cc(Cl)ccc2O)cc1	9.5µM*	nt	0%	?	2%	nt
CCCN(CCC)CCCNC(=O)C1CCN(c2nc3ccc(CC)cc3s2)CC1	12µM*	nt	nt	nt	nt	28%
Cc1cnn(C(=S)NCc2ccc(Cl)cc2)c1	-13%	-6%	-5%	-1%	1%	-25%
O=C(NCc1ccco1)/C(=C/c1ccccc1F)NC(=O)c1ccccc1	5%	nt	1%	1%	-1%	nt
O=C(Nc1ccc(N2CCCCC2)c(Cl)c1)c1ncn[nH]1	6µM*	1%	?	?	23%	nt
O=C(Nc1ccc(SC(F)F)cc1)c1ccc2c(=O)n3c(nc2c1)CCC3	2.4µM*	nt	11%	18%	?	nt
CN1CCN(c2ccc(NC(=O)COc3ccccc3)cc2Cl)CC1	21µM*	nt	?	4.5µM*	4µM*	nt
COC(=O)c1c(C)[nH]c(C(=O)/C=C/c2ccc(C)cc2)c1C	2.1µM*	nt	?	1%	0%	nt
O=[N+]([O-])c1ccc(/C=N/N2CCCCC2)cc1	9.5µM*	nt	?	2.5µM*	29%[1.84 µM]	nt
O=C(Nc1ccc2c(c1)oc1ccccc12)c1ccncc1	-5%	-4%	4%	25%	7%	-23%
CCC(=O)Oc1ccc(C(=O)Nc2ccc3c(c2)OCO3)cc1	5.4µM*	?	?	2.2µM*	4.5µM*	16µM*
COC(=O)c1ccc(/C=C2\SC(=S)N(CCCC(=O)NCCCN3CCOCC3)C2=O)cc1	?	nt	-10%	-10%	-4%	nt
Cc1ccc2nc(-c3ccc(Cl)c(NC(=O)c4cccnc4)c3)oc2c1	0.6µM*	nt	nt	nt	nt	-4%
CCCCCC(O)/C=C/C=C\CCCCCCCC(=O)O (stereo not drawn)	nt	-2%	nt	nt	nt	2%
Cc1ccccc1N=C1NN=C(c2ccccc2F)CS1	21µM*	-1%	18%	?	?	11µM*
COc1ccccc1Nc1nc(-c2c(C)[nH]c3ccccc23)cs1	11µM*	-1%	11%	15%	16%	14µM*
O=C(Nc1cc(-c2nc3ccccc3o2)ccc1Cl)c1cccc2c(Cl)cccc12	-12%	nt	nt	nt	nt	11%
O=C(N/N=C/c1ccncc1)c1ccc(COc2cccc3cccnc23)cc1	-19%	-2%	-9%	-2%	9%	12%
CCN(C(=O)COC(=O)c1cccc(S(=O)(=O)NCc2ccccc2)c1)c1ccccc1	7%	nt	-4%	-8%	-3%	nt
